# Data published in PubChem BioAssay.
# The source made the active and inactive calls. Rule as the data show it: active = inhibition above about 31%; inactive = the rest.
# Test: MRP1 drug-resistance reversers in H69AR cells – cell-based, doxorubicin co-treatment, pilot screen (AID 601)
# Details: H69AR cells, CellTiter-Glo, 72 h; compound alone cytotoxicity; at 10 µM
row,SMILES,viability [%]
1,COc1ccc(C2CC(c3ccco3)n3ncnc3N2)cc1 (configuration not stated),95.4
2,CCCCn1c(CN2CCN(c3ccccc3)CC2)nc2c1c(=O)n(C)c(=O)n2C,85.6
3,Cc1ccccc1NC(=O)C1CCCN(S(=O)(=O)c2cnc[nH]2)C1 (configuration not stated),92.6
4,CCOC(=O)C1CCCN(C(=O)c2cn(C)c(=O)c3cc(OC)c(OC)cc23)C1 (configuration not stated),91
5,O=C(C1CCN(S(=O)(=O)c2cccc3cccnc23)CC1)N1CCN(C2CCCCC2)CC1,102
6,Cc1nnc2n(-c3ccc(Cl)cc3)c(=O)c3c4c(sc3n12)CN(C)CC4,91.6
7,COc1ccc(OC)c(NC(=O)c2nnn(Cc3ccc(Br)cc3F)c2N)c1,75.7
8,CCCOc1ccc2ccccc2c1/C=N/n1cnnc1,72.3
9,CCOC(=O)C(C)(C)Sc1nc2c(cnn2-c2ccc(Cl)cc2)c(=O)[nH]1,81.9
10,Cc1cccc(N2C(=O)CC(N3CCN(c4cccc(C(F)(F)F)c4)CC3)C2=O)c1 (configuration not stated),96.9
11,CC(=O)N1c2c(cc(Br)cc2S(=O)(=O)N2CCN(c3ccccn3)CC2)CC1C (configuration not stated),86.6
12,O=C(O)c1ccc2c(c1)C(=O)N(c1ccc(Cl)cn1)C2=O,87.2
13,CC(=O)c1sc(NC(=O)C2COc3ccccc3O2)nc1C (configuration not stated),89.2
14,COc1ccc(OC)c2[nH]c(=O)c(CCNC(=O)C(C)C)cc12,88.6
15,COc1ccc(NC(=O)c2cc(C3CC3)on2)c(OC)c1,91.2
16,Cc1noc(C(=O)Nc2ccc3c(c2)OCO3)c1Cl,96.9
17,CCC(CC)C(=O)NCCc1cc2ccc(C)cc2[nH]c1=O,87.6
18,CCCS(=O)(=O)N1CCN(C(=O)c2cccnc2)CC1,106
19,CCCCn1c2c(c3ccccc31)CCc1nonc1-2,103
20,COc1ccc(-c2[nH]c(-c3cccc(OC)c3)nc2SCC(=O)NCc2ccco2)cc1,71
21,CC1=C(C(=O)OCc2ccccc2)C(c2ccco2)n2ncnc2N1 (configuration not stated),112
22,Cc1c(C)n(C)c2ccc(C(=O)NCc3cccs3)cc12,90.7

# Test: yeast transport mutant growth inhibition pilot in 384-well plates, post-Golgi transport modulator project (AID 636)
# Details: absorbance 615 nm, about 18 h, stronger effect = higher value
row,SMILES,inhibition
1,CCCc1cc(C(=O)Nc2ccccc2SC)no1,0.9% (inactive)
2,Cc1ccc(C(=O)OCC(=O)Nc2ccc3c(c2)OCO3)o1,-2.16% (inactive)
3,COC(=O)C(C#N)C(=C1C(=O)CC(C)(C)CC1=O)c1ccc(O)cc1 (configuration not stated),0.9% (inactive)
4,COC(=O)c1cc(OC)c(OC)cc1NC(=O)c1ccc(Br)o1,0.13% (inactive)
5,COc1cccc(NC(=O)CSc2nnc(Cc3cccn3C)n2-c2ccc(F)cc2)c1,-7.73% (inactive)
6,CCOc1ccc(N(CC(=O)OC)S(=O)(=O)c2ccc(OC)c(OC)c2)cc1,3.12% (inactive)
7,COC(=O)C1=C(C)NC(C)=C(C(=O)OC)C1C1CC=CCC1 (configuration not stated),-0.91% (inactive)
8,CCCCCn1c(=O)[nH]c2cc(C(=O)NCCN3CCOCC3)ccc2c1=O,-7.03% (inactive)
9,COc1ccccc1OCC(=O)N1CCN(c2ccccc2OC)CC1,3.78% (inactive)
10,COc1cccc(-c2nc(CS(=O)(=O)CC(=O)N3CCN(c4ccccn4)CC3)c(C)o2)c1,-4% (inactive)
11,CC1C(=O)C(C)C(c2cccs2)NC1c1cccs1 (configuration not stated),1.73% (inactive)
12,COc1ccc(N2C(=O)CCC(C(=O)N3CCCCC3)C2c2ccc(OC)c(OC)c2)cc1 (configuration not stated),-6.67% (inactive)
13,COc1cccc(NC(=O)c2nc3nc(C)cc(C(F)F)n3n2)c1,1.47% (inactive)
14,O=C(NCCN1CCOCC1)c1ccc2c(c1)N(Cc1ccccc1F)C(=O)CS2,-6.4% (inactive)
15,CCn1cc(C(=O)NCc2ccccc2OC)c(=O)c2cc(S(=O)(=O)N(C)C)ccc21,-5.6% (inactive)
16,CC1Cn2c(nnc2-c2ccc(F)cc2)S1 (configuration not stated),-2.4% (inactive)
17,COc1ccc(NC(=O)CN(c2ccc(C(C)C)cc2)S(=O)(=O)c2c(C)noc2C)cc1OC,1.41% (inactive)
18,Cc1cc(C)c(C(=O)Nc2ccc(S(=O)(=O)Nc3onc(C)c3C)cc2)c(C)c1,-6.27% (inactive)
19,COc1ccc(C2CC(c3ccco3)n3ncnc3N2)cc1 (configuration not stated),-3.07% (inactive)
20,CCCCn1c(CN2CCN(c3ccccc3)CC2)nc2c1c(=O)n(C)c(=O)n2C,-2.27% (inactive)

row,SMILES,inhibition
1,Cc1ccccc1NC(=O)C1CCCN(S(=O)(=O)c2cnc[nH]2)C1 (configuration not stated),-3.87% (inactive)
2,CCOC(=O)C1CCCN(C(=O)c2cn(C)c(=O)c3cc(OC)c(OC)cc23)C1 (configuration not stated),-3.38% (inactive)
3,O=C(C1CCN(S(=O)(=O)c2cccc3cccnc23)CC1)N1CCN(C2CCCCC2)CC1,-2.8% (inactive)
4,Cc1nnc2n(-c3ccc(Cl)cc3)c(=O)c3c4c(sc3n12)CN(C)CC4,-4.94% (inactive)
5,COc1ccc(OC)c(NC(=O)c2nnn(Cc3ccc(Br)cc3F)c2N)c1,1.07% (inactive)
6,CCCOc1ccc2ccccc2c1/C=N/n1cnnc1,-3.08% (inactive)
7,CCOC(=O)C(C)(C)Sc1nc2c(cnn2-c2ccc(Cl)cc2)c(=O)[nH]1,-2.05% (inactive)
8,Cc1cccc(N2C(=O)CC(N3CCN(c4cccc(C(F)(F)F)c4)CC3)C2=O)c1 (configuration not stated),-2.86% (inactive)
9,CC(=O)N1c2c(cc(Br)cc2S(=O)(=O)N2CCN(c3ccccn3)CC2)CC1C (configuration not stated),-1.05% (inactive)
10,O=C(O)c1ccc2c(c1)C(=O)N(c1ccc(Cl)cn1)C2=O,-5.47% (inactive)
11,CC(=O)c1sc(NC(=O)C2COc3ccccc3O2)nc1C (configuration not stated),4.1% (inactive)
12,COc1ccc(OC)c2[nH]c(=O)c(CCNC(=O)C(C)C)cc12,-3.33% (inactive)
13,COc1ccc(NC(=O)c2cc(C3CC3)on2)c(OC)c1,0% (inactive)
14,Cc1noc(C(=O)Nc2ccc3c(c2)OCO3)c1Cl,-4.13% (inactive)
15,CCC(CC)C(=O)NCCc1cc2ccc(C)cc2[nH]c1=O,-4.8% (inactive)
16,CCCS(=O)(=O)N1CCN(C(=O)c2cccnc2)CC1,-0.26% (inactive)
17,CCCCn1c2c(c3ccccc31)CCc1nonc1-2,-0.77% (inactive)
18,COc1ccc(-c2[nH]c(-c3cccc(OC)c3)nc2SCC(=O)NCc2ccco2)cc1,-2.67% (inactive)
19,CC1=C(C(=O)OCc2ccccc2)C(c2ccco2)n2ncnc2N1 (configuration not stated),-2.95% (inactive)
20,Cc1c(C)n(C)c2ccc(C(=O)NCc3cccs3)cc12,-2.8% (inactive)
